Active and inactive are the calls of the source. How the calls were made is not given here.

Broadly, the inhibition is the share of the control response that was lost under treatment.

The test deals with Pantothenate synthetase (Mycobacterium tuberculosis (strain ATCC 25618 / H37Rv)) (UniProt P9WIL5). Briefly: Recombinant Mtb pantothenate synthetase (PanC) inhibitors, coupled enzyme, confirmatory (AID 375).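 Further: 0% = full reaction with vehicle and 100% = no enzyme background.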 The note with it: coupled enzyme assay; at 10 µM, stronger effect = higher value.
Sequence of Pantothenate synthetase (Mycobacterium tuberculosis (strain ATCC 25618 / H37Rv)) (P9WIL5 whole entry, looked up): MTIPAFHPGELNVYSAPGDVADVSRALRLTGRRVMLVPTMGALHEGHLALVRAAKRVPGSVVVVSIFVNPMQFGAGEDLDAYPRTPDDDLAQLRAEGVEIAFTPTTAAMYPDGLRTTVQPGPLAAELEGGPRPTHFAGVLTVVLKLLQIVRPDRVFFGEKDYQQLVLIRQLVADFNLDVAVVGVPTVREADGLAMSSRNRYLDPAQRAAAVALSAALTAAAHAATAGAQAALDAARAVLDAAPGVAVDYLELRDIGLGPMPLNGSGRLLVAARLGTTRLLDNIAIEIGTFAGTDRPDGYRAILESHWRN
For `C[C@]12CC[C@@H]3c4ccc(O)cc4C(=O)C[C@H]3[C@@H]1CC[C@@H]2O`, the inhibition is 0% (inactive).

Regarding `Fc1ccc(C2C3=C(Nc4ncnn42)c2ccccc2OC3c2ccncc2)cc1` (configuration not stated), the inhibition was 0% (inactive).

As for `CCOC(=O)C1=C(C)NC2=C(C(=O)CC(C)(C)C2)C1c1ccc(N(C)C)cc1` (configuration not stated), the inhibition is 0% (inactive).

As for `COCCNc1oc(-c2ccc(C)cc2)nc1C#N`, the inhibition was 0% (inactive).

Consider `CN1CC=C2C(C#N)=C(N)C(C#N)(C#N)C(c3cccc(Cl)c3Cl)C2C1` (configuration not stated), for which the inhibition was 0% (inactive).

Regarding `CCOC(=O)C1=C(N)OC2=C(C(=O)CC(C)(C)C2)C1c1ccoc1` (configuration not stated), the inhibition was 0% (inactive).

As to `COc1ccc(C2CC(c3ccc(Cl)cc3Cl)n3nc(N)nc3N2)cc1` (configuration not stated), the inhibition was 0% (inactive).

With `O=C(Nn1cnnc1)c1cc2c(s1)CCCC2`, the inhibition was 0% (inactive).

Regarding `CNCCCN1c2ccccc2CCc2ccccc21`, the inhibition is 0% (inactive).

Turning to `CC(C)(C)n1nnnc1C(c1cccc(C#N)c1)N1CCC(Cc2ccccc2)CC1` (configuration not stated), the inhibition was 2% (inactive).

For the molecule `Cc1ccc2cc3cc(C(=O)N4CC(C)CC(C)C4)oc3nc2c1` (configuration not stated), the inhibition was 3% (inactive).

For the molecule `Cc1ccc(S(=O)(=O)NCC(=O)OCC(=O)Nc2ncc(Cl)cc2Cl)cc1`, the inhibition was 0% (inactive).

For the molecule `CC(=O)c1ccc(NC(=O)c2cc(CC(C)C)on2)cc1`, the inhibition was 0% (inactive).

In the case of `c1ccc(-c2nnc(-c3ccco3)n2-c2ccccc2)cc1`, the inhibition was 0% (inactive).

With `O=C(NCc1ccccc1)C1CCCN1S(=O)(=O)c1cccc2cccnc12` (configuration not stated), the inhibition is 0% (inactive).

For the molecule `COC(=O)CN(c1ccc(F)cc1)S(=O)(=O)c1ccccc1`, the inhibition is 0% (inactive).

With `Cc1cc(Oc2ccccc2)nc(-c2ccccc2)n1`, the inhibition is 0% (inactive).
